Here are results for nine molecules from PubChem BioAssay (NCATS).

The target in assay [1] is Transient receptor potential cation channel subfamily V member 1 (Homo sapiens) (UniProt Q8NER1). The assay is described as follows: HTS Assay for Compounds that Act as Enhancers of the Vanilloid Receptor 1 (AID 488979). Also: 0% is about no effect. The method, boiled down:
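Calcium influx kinetics via Fluo-8 (480/520 nm) in TRPV1-expressing cells, 2000/well cultured overnight at 35.5C. Compound-alone read 3 min (agonist phase), followed by EC20 capsaicin challenge for 2 min (enhancer phase).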

Assay [2] has as its target Thyrotropin receptor (Homo sapiens) (UniProt P16473). Description: qHTS Assay for Antagonists of the Thyroid Stimulating Hormone Receptor (AID 488980). Also: series mostly up to about 58 µM; 0% is about no effect. The method, boiled down:
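HEK293 cells transfected with human TSHR, suspended in HEPES-buffered HBSS with 70 uM RO 20-1724, were treated with compounds plus TSH at EC80 (4 nM final). cAMP was measured by competitive HTRF (cryptate anti-cAMP antibody, cAMP-d2 acceptor).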
For orientation: In qHTS, concentration-response curves come from the screen itself.

Assay [3] deals with D(1A) dopamine receptor (Homo sapiens) (UniProt P21728). Description: HTS Assay for Allosteric Agonists of the Human D1 Dopamine Receptor: Primary Screen for Agonists (AID 488981). Also: 0% is about no effect. The method, boiled down:
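Calcium flux in an inducible, force-coupled HEK293 Trex D1 line (overnight at 30 C): agonist mode is the 180 s kinetic read after compound; potentiator mode is the following 180 s read after dopamine at EC20.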

For assay [4] the target is unchanged. Description: HTS Assay for Allosteric Agonists of the Human D1 Dopamine Receptor: Primary Screen for Antagonists (AID 488983).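 Also: calcium flux response to an EC80 dopamine challenge measured with no-wash dye; % is scaled to controls: 0 for no effect and ±100 for the full control effect; nearly all actives have a fitted effect of over 65% in size.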 The method in brief: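 Calcium flux readout, no-wash dye, inducible HEK293 T-REx D1 line (force-coupled). Compound added after 10 s baseline, 180 s kinetic read; then dopamine at EC80, further 180 s read.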
The nature of assay [5]: Validation screen for small molecules that induce genotoxicity in human embryonic kidney (HEK293T) cells expressing luciferase-tagged ELG1 (AID 493106). Also: 0% is about no effect. The method, boiled down: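 qHTS format; 2,000 HEK293T ELG1-luc cells/well; 23 nL compound via pin tool; 16 hr, 37 °C/5% CO2; ONE-Glo, 30 min RT; luminescence read.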
Assay [6] deals with Galactokinase (Homo sapiens) (UniProt P51570). Description: qHTS Validation Assay for Inhibitors of Human Galactokinase (GALK) (AID 493189). Also: 0% is about no effect. The method, boiled down:
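GALK (5 nM) with 35 uM ATP and 100 uM galactose in HEPES pH8.0, MgCl2, NaCl, DTT, BSA; 1 h at room temperature. Residual ATP read by Kinase-Glo Plus luminescence after 10 min.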

Assay [7] deals with phosphoglycerate mutase (Leishmania major) (UniProt Q4Q090). The assay is described as follows: qHTS Validation Assay to Find Inhibitors of Phosphoglycerate Mutase (AID 504548).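 Also: end-point luminescence from Kinase-GloPlus after the PGAM reaction; series mostly up to about 58 µM; % is scaled to controls: 0 for no effect and ±100 for the full control effect.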 Particulars: Potency: inhibition qHTS. The method, boiled down: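 Inhibition of L. major PGAM was assessed by Kinase-GloPlus luminescence following a 45-minute room-temperature reaction with enzyme at 1.25nM final.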

Assay [8] can be described thus: qHTS for Inhibitors of ATXN expression: Validation (AID 588378). Also: series mostly up to about 57 µM; % is scaled to controls: 0 for no effect and ±100 for the full control effect; nearly all actives have a fitted effect of over 75% in size. The method, boiled down:
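Luminescence from an ATXN2-FFLuc reporter in HEK293 cells served as read-out after 24 h compound treatment at 37 degrees C; CellTiter-Fluor fluorescence was recorded first to assess viability.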

The target in assay [9] is ATPase family AAA domain-containing protein 5 (Homo sapiens) (UniProt Q96QE3). Description: Validation screen for small molecules that inhibit ELG1-dependent DNA repair in human embryonic kidney (HEK293T) cells expressing luciferase-tagged ELG1 (AID 493107).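 Also: cells co-treated with the DNA-damaging agent 5-fluorouridine alongside compound; series mostly up to about 46 µM; % is scaled to controls: 0 for no effect and ±100 for the full control effect; inhibitors lower the ELG1-luciferase luminescence signal; nearly all actives have a fitted effect of over 70% in size.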 The method, boiled down:
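ELG1-luciferase HEK293T reporter; 5-fluorouridine + compound/DMSO, 16 hr, 37 °C, 5% CO2; ONE-Glo 30 min RT; luminescence read, qHTS format.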

Assay [10] in a line: qHTS for Inhibitors of Cell Surface uPA Generation: Validation Assay (AID 493164).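 Also: RAW 264.7 macrophage cells exposed to compound for 18 h; 0% is about no effect.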 The method, boiled down: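 Compounds are titrated over seven points (2.45 nM–38.3 uM final) onto pre-plated RAW 264.7 cells and incubated for 18 h. Retained intracellular ATP, measured with ATP-Lite, indicates blocked lethal factor entry.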
Assay [11] can be described thus: Validation screen for small molecules that induce DNA re-replication in SW480 colon adenocarcinoma cells (AID 504364). Also: 0% is about no effect. The method, boiled down: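 Read-out: total Hoechst intensity of nuclei by fluorescence scanning imager; hits raise the fraction of nuclei with elevated DNA content. Cells received compound for 48 hr at 37 C before a 40 min stain.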
Assay [12] has as its target Peptidyl-prolyl cis-trans isomerase NIMA-interacting 1 (Homo sapiens) (UniProt Q13526). The assay is described as follows: qHTS Validation Assay to Find Inhibitors of Pin1 (AID 504536; active = well fitted inhibition curve with a large enough effect in the polarisation, with a control signal flat, not every such curve was filed as active; the % refers to the polarisation; also: potency is read from the fitted curve at half-maximal effect). The method, boiled down: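 Fluorescence polarization competition: compounds (titration) displace HiFluor-488-labeled Pin1-1b peptide from Pin1 (0.3 uM final) in pH 7.5 HEPES buffer with DTT, 10 min at room temperature; %Activity normalized to no-enzyme wells, curves fitted.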

Assay [13] concerns the target Phosphoglycerate kinase, glycosomal (Trypanosoma brucei brucei) (UniProt P07378). Description: qHTS Validation Assay to Find Inhibitors of Phosphoglycerate Kinase (AID 504547).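 Also: control wells lack PGK and mark full inhibition.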 The method, boiled down:
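Luminescence end-point (Kinase-Glo Plus, 10 min) after a 60 min room-temperature coupled reaction. GAPDH at 100nM final supplies 1,3-BPG to PGK. Buffer: 100mM TEA pH 7.6, 5mM MgCl2, 0.01% Tween-20. Wells lacking PGK served as controls.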

For assay [14], the target named is Ubiquitin carboxyl-terminal hydrolase 1 (Homo sapiens) (UniProt O94782). The assay is described as follows: Inhibitors of USP1/UAF1: Pilot qHTS (AID 504865). Also: nearly all actives have a fitted effect of over 35% in size. Also: potency is read from the fitted curve at half-maximal effect. The method, boiled down:
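USP1/UAF1 complex (1nM) preincubated with compound 15 min at room temperature, then Ub-Rho substrate (150nM final) added. Fluorescence read kinetically at 480/540 nm, 6 reads every 60 seconds. Buffer: 50mM HEPES pH 7.8, 0.5mM EDTA, 0.1 mg/ml BSA, 1mM TCEP, 0.01% Tween-20.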

The nature of assay [15]: qHTS for Inhibitors of ATXN expression: Validation of Cytotoxic Assay (AID 588349). Also: % is scaled to controls: 0 for no effect and ±100 for the full control effect. The method, boiled down: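 Cytotoxicity counter-screen: HEK293 cells exposed to compound titrations, 72 hr, 37 degrees C. Read-out is intracellular ATP (CellTiter Glo luminescence) as a viability measure.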
For assay [16], the target named is Thyrotropin-releasing hormone receptor (Homo sapiens) (UniProt P34981). The assay is described as follows: qHTS for Small Molecule Agonists and Allosteric Enhancers of Human TRH Receptor: Validation Screen for Agonists (AID 493127;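 active = calcium activation more than 3 SD above the typical response in the agonist read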;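 also: intracellular calcium rise by fluo-8 fluorescence before TRH EC20 addition; 0% is about no effect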). Particulars: TRH receptor agonist cell assay; at 2 µM; stronger effect = higher value. The method, boiled down: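 Read-out: intracellular calcium release measured kinetically by FDSS (fluo-8, ex 480/em 530 nm), 1 reading/s after a 10-cycle baseline. TRHR cells, 2000/well, cultured 18 h at 33.5C, dye-loaded at room temp. Compound-evoked positive calcium signal flags agonists.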

The nature of assay [17]: Nrf2 qHTS screen for inhibitors: Validation (AID 493153; active = well fitted inhibition curve with a large enough effect in the main read-out, with a control signal flat, not every such curve was filed as active). Particulars: Potency: luciferase luminescence; viability change: measured here: cytotoxicity max response. The method, boiled down: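 Concentration-response test in A549 ARE_Fluc reporter cells (5% FBS OPTI-MEM), compound exposure 18-24 h at 37°C, 5% CO2. Cell viability measured first by CellTiter-Fluor fluorescence; ARE-driven luciferase luminescence then measured as Nrf2 activity.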

Results filed as inconclusive are left out. The source made the active and inactive calls. Unless noted, calls follow the shape of the dose curve; as a rule, active = well fitted curve in the direction sought with a large enough effect; inconclusive = small, poorly fitted or top-dose-only effect, or another doubt; inactive = no such curve, though single readings can be large; an effect the other way counts as inactive or inconclusive.

Chain of ATPase family AAA domain-containing protein 5 (Homo sapiens) (Q96QE3 whole entry, looked up, the tested form may be a part): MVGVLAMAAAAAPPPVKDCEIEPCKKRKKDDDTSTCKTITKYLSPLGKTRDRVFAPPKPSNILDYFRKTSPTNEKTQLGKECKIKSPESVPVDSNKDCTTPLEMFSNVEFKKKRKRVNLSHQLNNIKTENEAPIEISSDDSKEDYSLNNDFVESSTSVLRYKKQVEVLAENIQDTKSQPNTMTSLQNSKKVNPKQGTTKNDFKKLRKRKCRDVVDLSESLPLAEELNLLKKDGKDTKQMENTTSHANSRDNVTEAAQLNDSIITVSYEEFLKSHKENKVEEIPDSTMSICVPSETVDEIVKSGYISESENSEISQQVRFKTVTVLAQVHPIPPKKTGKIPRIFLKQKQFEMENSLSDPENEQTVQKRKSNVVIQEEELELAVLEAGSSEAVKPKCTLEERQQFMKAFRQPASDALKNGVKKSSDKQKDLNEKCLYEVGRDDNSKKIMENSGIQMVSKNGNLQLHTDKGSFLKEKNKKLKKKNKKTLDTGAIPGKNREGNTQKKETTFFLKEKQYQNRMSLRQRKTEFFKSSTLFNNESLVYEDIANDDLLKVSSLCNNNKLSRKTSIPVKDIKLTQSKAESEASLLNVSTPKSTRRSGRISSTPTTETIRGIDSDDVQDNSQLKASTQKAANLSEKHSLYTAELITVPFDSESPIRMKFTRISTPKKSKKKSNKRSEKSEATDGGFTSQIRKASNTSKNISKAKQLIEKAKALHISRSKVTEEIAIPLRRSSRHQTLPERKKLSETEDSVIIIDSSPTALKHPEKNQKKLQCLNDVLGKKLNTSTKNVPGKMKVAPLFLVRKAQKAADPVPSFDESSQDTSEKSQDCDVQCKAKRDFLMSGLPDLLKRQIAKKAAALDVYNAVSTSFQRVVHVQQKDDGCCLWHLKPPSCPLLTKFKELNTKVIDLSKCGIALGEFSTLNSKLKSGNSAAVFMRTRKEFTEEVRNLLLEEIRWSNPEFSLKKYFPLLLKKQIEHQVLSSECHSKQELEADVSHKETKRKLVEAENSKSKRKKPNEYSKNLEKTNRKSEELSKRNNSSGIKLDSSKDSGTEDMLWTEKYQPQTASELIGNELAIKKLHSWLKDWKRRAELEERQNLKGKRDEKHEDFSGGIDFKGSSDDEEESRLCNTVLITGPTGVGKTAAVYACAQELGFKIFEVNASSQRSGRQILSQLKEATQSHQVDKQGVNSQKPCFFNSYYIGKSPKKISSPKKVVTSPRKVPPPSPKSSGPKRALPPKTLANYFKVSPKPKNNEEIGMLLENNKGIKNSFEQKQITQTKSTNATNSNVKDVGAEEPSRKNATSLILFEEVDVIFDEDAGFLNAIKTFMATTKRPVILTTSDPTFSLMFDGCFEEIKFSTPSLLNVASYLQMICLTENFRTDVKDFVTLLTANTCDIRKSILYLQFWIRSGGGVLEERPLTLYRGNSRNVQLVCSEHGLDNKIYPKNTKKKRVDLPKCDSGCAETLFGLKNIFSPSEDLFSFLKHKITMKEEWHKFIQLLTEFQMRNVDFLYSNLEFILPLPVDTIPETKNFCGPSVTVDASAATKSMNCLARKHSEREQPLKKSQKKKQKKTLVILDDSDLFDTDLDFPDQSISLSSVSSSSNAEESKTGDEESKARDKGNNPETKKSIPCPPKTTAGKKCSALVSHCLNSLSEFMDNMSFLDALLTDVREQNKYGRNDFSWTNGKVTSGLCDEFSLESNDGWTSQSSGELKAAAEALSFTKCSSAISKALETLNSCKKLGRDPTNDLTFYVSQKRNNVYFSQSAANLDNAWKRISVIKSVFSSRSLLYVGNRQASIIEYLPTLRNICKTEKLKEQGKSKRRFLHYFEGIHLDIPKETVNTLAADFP
Chain of Ubiquitin carboxyl-terminal hydrolase 1 (Homo sapiens) (O94782 whole entry, looked up): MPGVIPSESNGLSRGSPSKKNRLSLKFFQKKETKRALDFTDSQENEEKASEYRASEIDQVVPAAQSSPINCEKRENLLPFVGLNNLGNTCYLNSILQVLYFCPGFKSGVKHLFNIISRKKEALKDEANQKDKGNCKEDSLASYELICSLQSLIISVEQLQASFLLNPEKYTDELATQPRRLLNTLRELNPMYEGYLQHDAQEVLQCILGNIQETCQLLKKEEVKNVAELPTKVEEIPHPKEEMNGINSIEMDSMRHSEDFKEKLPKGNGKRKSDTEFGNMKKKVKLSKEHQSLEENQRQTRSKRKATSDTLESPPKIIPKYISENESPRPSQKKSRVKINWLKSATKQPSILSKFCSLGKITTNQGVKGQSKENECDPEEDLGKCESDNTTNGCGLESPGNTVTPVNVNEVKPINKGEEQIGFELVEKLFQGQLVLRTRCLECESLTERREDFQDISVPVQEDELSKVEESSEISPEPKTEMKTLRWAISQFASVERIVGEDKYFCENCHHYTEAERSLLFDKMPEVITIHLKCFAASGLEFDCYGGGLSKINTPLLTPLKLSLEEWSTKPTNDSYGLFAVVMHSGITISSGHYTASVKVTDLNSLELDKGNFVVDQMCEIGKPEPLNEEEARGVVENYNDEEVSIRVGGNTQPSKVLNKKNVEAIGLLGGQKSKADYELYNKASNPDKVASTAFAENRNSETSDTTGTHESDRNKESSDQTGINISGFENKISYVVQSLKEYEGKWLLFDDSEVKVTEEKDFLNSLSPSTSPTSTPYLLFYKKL
Chain of Thyrotropin-releasing hormone receptor (Homo sapiens) (P34981 whole entry, looked up): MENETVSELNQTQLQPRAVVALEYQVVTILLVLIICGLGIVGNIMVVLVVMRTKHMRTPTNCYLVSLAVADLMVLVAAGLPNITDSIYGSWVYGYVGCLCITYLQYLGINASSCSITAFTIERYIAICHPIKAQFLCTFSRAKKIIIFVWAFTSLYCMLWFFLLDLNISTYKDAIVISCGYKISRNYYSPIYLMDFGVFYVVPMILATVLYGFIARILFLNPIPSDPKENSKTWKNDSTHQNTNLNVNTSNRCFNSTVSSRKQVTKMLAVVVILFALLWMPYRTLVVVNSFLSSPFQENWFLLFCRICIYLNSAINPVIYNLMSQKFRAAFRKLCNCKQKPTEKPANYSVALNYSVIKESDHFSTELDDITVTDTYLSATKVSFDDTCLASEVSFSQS
Chain of phosphoglycerate mutase (Leishmania major) (Q4Q090 1-553): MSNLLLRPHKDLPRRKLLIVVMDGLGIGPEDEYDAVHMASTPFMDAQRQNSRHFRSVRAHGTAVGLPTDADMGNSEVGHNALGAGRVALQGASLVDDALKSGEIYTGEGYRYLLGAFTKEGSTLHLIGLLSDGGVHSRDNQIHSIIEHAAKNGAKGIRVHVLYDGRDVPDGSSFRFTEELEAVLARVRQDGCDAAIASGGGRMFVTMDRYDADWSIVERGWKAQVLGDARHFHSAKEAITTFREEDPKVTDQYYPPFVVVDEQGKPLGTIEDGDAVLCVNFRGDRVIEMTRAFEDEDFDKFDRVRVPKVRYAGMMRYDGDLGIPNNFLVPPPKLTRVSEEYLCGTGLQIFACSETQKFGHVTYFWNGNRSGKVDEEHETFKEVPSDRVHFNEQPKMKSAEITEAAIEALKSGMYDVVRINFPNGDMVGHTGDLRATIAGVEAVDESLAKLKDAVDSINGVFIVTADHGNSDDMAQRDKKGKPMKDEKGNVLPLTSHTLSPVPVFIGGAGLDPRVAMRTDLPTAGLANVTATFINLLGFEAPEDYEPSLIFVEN
Chain of D(1A) dopamine receptor (Homo sapiens) (P21728 whole entry, looked up): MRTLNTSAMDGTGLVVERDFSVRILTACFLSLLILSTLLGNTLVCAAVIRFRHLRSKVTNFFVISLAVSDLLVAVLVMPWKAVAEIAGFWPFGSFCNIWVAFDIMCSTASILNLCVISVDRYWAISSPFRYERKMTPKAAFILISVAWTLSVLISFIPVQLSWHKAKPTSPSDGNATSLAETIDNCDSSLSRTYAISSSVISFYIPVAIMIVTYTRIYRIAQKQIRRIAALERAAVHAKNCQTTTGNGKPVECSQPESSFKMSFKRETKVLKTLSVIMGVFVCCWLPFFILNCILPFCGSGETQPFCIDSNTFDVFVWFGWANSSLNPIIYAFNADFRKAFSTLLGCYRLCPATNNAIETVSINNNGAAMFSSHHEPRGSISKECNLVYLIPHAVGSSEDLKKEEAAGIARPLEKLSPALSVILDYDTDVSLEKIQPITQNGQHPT
Chain of Transient receptor potential cation channel subfamily V member 1 (Homo sapiens) (Q8NER1 whole entry, looked up): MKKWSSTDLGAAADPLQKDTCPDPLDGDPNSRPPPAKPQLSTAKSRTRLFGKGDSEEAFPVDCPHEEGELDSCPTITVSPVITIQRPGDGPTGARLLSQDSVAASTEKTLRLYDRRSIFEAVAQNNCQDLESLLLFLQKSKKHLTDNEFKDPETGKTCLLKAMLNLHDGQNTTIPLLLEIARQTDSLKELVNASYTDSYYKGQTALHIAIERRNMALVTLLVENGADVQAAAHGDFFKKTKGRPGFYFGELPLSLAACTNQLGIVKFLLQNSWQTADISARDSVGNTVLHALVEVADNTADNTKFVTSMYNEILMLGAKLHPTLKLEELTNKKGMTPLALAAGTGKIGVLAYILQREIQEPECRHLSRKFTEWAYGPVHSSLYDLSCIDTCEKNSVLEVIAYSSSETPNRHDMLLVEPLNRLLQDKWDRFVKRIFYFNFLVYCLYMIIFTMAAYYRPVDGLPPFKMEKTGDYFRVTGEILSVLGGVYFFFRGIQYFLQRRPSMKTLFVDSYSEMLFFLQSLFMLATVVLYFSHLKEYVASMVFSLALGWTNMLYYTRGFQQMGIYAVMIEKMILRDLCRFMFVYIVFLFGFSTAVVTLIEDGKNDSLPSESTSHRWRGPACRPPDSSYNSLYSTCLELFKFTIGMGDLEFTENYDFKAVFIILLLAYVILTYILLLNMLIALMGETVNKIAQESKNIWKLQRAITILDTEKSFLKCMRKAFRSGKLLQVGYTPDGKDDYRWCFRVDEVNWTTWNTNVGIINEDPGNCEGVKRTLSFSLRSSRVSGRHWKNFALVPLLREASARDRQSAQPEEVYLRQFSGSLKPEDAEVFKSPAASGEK
Chain of Peptidyl-prolyl cis-trans isomerase NIMA-interacting 1 (Homo sapiens) (Q13526 whole entry, looked up): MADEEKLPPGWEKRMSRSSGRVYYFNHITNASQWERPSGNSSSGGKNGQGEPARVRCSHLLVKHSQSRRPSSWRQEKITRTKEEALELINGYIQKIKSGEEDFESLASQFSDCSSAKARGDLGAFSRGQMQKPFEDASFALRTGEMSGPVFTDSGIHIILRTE

In the case of `N#C/C(=C\c1ccc(O)c(O)c1)C(=O)NCCCNC(=O)/C(C#N)=C/c1ccc(O)c(O)c1`, the result in assay [1] and in assay [2] was inactive. Further, the Potency entry in [3], in assay [4], in assay [5], in assay [6], in assay [7] and in [8] was “inactive” in each case.
Regarding `O=c1[nH]c2ccccc2c2ccccc12`, the outcome in assay [1], in [2] and in [10] was inactive. Further, the Potency entry in [3], in assay [4], in assay [5], in [9], in [6] and in [11] was “inactive” each time. For the same molecule, the Potency result in [12], in assay [13], in [7], in [14] and in assay [15] was “inactive” each time.
With `Cn1cc(C(=O)OCC2CCN(CCNS(C)(=O)=O)CC2)c2ccccc21`, the outcome in assay [1], in assay [2] and in [10] was inactive. For the same molecule, the Potency result in assay [3], in assay [4], in [5], in [9], in [17] and in assay [6] was “inactive” each time. Besides, the Potency result in [11], in [12], in assay [13], in assay [7] and in [15] was “inactive” throughout. Moreover, the activation in assay [16] is 0.688% (inactive). Further, the viability change in assay [17] is -0.747%.
With `COc1ccc(C(=O)NCc2cccnc2)cc1C(=O)NCc1cccnc1`, the outcome in [1] and in assay [2] was inactive. For the same molecule, the Potency result in [3], in [4], in assay [9], in assay [17], in [6] and in assay [11] was “inactive” in each case. Further, the Potency entry in assay [7], in [14] and in [8] was “inactive” throughout. For the same molecule, in assay [16], the activation was 0.938% (inactive). Also, in assay [17], the viability change was -5.34%.
Regarding `Cc1nc2c(OCc3ccccc3)cccn2c1CC#N`, the outcome in [1], in assay [2] and in assay [10] was inactive. Further, the Potency entry in assay [3], in assay [4], in [5], in [17], in [6] and in assay [11] was “inactive” in each case. Besides, the Potency result in [12], in assay [13], in assay [7], in assay [14], in assay [15] and in assay [8] was “inactive” each time. Besides, in assay [16], the activation was 0.25% (inactive). The viability change in assay [17] was -7.51%.
Turning to `O=c1ccn([C@@H]2O[C@H](COP(=O)(O)OP(=O)(O)O)[C@@H](O)[C@H]2O)c(=O)[nH]1`, the outcome in [1], in assay [2] and in [10] was inactive. The Potency result in [3], in assay [4], in assay [5], in [17], in assay [6] and in [11] was “inactive” each time. For the same molecule, the Potency entry in [12], in [13], in assay [7], in [14], in assay [15] and in [8] was “inactive” throughout. The activation in assay [16] was 0.188% (inactive). The viability change in [17] was determined as 3.88%.
As for `[N-]=[N+]=Nc1ccc(C(=O)CSC[C@H](NC(=O)CC[C@H](N)C(=O)O)C(=O)NCC(=O)O)cc1`, the result in [1] and in assay [2] was inactive. For the same molecule, the Potency entry in [3], in [4], in [9], in [6], in assay [11] and in assay [7] was “inactive” throughout. In addition, the Potency entry in [8] was “inactive”. Moreover, in assay [16], the activation was 1.12% (inactive). Also, the Potency was 23.9 µM (active) in [12] and 35.5 µM (active) in [14].
For the molecule `O=C(O)C1=CCCNC1`, the outcome in [1], in [2] and in assay [10] was inactive. Also, the Potency result in [3], in assay [4], in assay [9], in assay [17], in assay [6] and in [11] was “inactive” in each case. In addition, the Potency result in assay [12], in assay [13], in assay [7], in assay [14] and in assay [15] was “inactive” in each case. Also, in assay [16], the activation is 0.875% (inactive). In assay [17], the viability change was 5.73%.
Consider `N[C@@H](CCCC(=O)O)C(=O)O`, for which the outcome in assay [1], in assay [2] and in assay [10] was inactive. Moreover, the Potency entry in assay [3], in assay [4], in [5], in [17], in [6] and in assay [11] was “inactive” each time. In addition, the Potency result in assay [12], in assay [13], in [7], in [14], in assay [15] and in [8] was “inactive” each time. Besides, the activation in assay [16] is 0.75% (inactive). Moreover, the viability change in assay [17] came to 7.86%.
